Measurements published in the supplement of paper PMC7411054.
Structures can show the parent of a compound that is named as a salt.

What was measured:
Experiment in all cases: phenotypically active (imaging signature differs from DMSO and reproducible) at any of 0.3-9 uM (binary (1 = active, 0 = inactive)); higher = active
Details in all cases: treatment time: 24 h
[1] = system: A549-ACTB-RAB5A
Outline: (§1)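 Phenotypic activity depended on meeting both a deviation and a reproducibility criterion. The fifteen gene-edited A549, HepG2 and WPMY1 reporter lines were treated at 0.3, 1, 3 or 9 µM for 24 h, four wells each, then imaged live with features normalised to solvent control wells. Deviation required ≥3 of 4 wells past the 95th percentile of control Euclidean distances, and reproducibility a median replicate Pearson correlation above the 95th percentile of non-replicates.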

[2] = system: A549-CANX-COX4
Outline: as §1

[3] = system: A549-GM130-SQSTM1
Outline: as §1

[4] = system: A549-TP53BP1-CLTA
Outline: as §1

[5] = system: A549-TUBA1B-RELA
Outline: as §1

[6] = system: HepG2-ACTB-RAB5A
Outline: as §1

[7] = system: HepG2-CANX-COX4
Outline: as §1

[8] = system: HepG2-GM130-SQSTM1
Outline: as §1

[9] = system: HepG2-TP53BP1-CLTA
Outline: as §1

[10] = system: HepG2-TUBA1B-RELA
Outline: as §1

[11] = system: WPMY1-ACTB-RAB5A
Outline: as §1

[12] = system: WPMY1-CANX-COX4
Outline: as §1

[13] = system: WPMY1-GM130-SQSTM1
Outline: as §1

[14] = system: WPMY1-TP53BP1-CLTA
Outline: as §1

[15] = system: WPMY1-TUBA1B-RELA
Outline: as §1

Measured: phenotypically active

COC(=O)C1=C(C)NC(C)=C(C(=O)OC(C)C)C1c1cccc2nonc12 (stereo not given) [isradipine]
inactive: [1] 0 | [2] 0 | [3] 0 | [4] 0 | [5] 0 | [6] 0 | [7] 0 | [8] 0 | [9] 0 | [10] 0 | [11] 0 | [12] 0 | [13] 0 | [14] 0 | [15] 0

c1ccc2c(c1)CN1CCCC1=N2 [Desoxypeganine Hydrochloride]
inactive: [1] 0 | [2] 0 | [3] 0 | [4] 0 | [5] 0 | [6] 0 | [7] 0 | [8] 0 | [9] 0 | [10] 0 | [11] 0 | [12] 0 | [13] 0 | [14] 0 | [15] 0

Cc1ccccc1Sc1ccc(/C=C2/SC(=S)NC2=O)cc1[N+](=O)[O-]
inactive: [1] 0 | [2] 0 | [3] 0 | [4] 0 | [5] 0 | [6] 0 | [7] 0 | [8] 0 | [9] 0 | [10] 0 | [11] 0 | [12] 0 | [13] 0 | [14] 0 | [15] 0

CCN(c1ccccc1)c1cc(NC)[n+](C)c(C)n1
inactive: [1] 0 | [2] 0 | [3] 0 | [4] 0 | [5] 0 | [6] 0 | [7] 0 | [8] 0 | [9] 0 | [10] 0 | [11] 0 | [12] 0 | [13] 0 | [14] 0 | [15] 0

O=C(O)CCCc1ccccc1 [Sodium 4-Phenylbutyrate]
inactive: [1] 0 | [2] 0 | [3] 0 | [4] 0 | [5] 0 | [6] 0 | [7] 0 | [8] 0 | [9] 0 | [10] 0 | [11] 0 | [12] 0 | [13] 0 | [14] 0 | [15] 0

C[C@H](NCCc1ccc(O)cc1)[C@H](O)c1ccc(O)cc1 [ritodrine]
inactive: [1] 0 | [2] 0 | [3] 0 | [4] 0 | [5] 0 | [6] 0 | [7] 0 | [8] 0 | [9] 0 | [10] 0 | [11] 0 | [12] 0 | [13] 0 | [14] 0 | [15] 0

C#C[C@]1(OC(C)=O)CC[C@H]2[C@@H]3CCC4=CC(=NO)CC[C@@H]4[C@H]3CC[C@@]21CC [norgestimate]
inactive: [1] 0 | [2] 0 | [3] 0 | [4] 0 | [5] 0 | [6] 0 | [7] 0 | [8] 0 | [9] 0 | [10] 0 | [11] 0 | [12] 0 | [13] 0 | [14] 0 | [15] 0

O=[N+]([O-])c1cc([N+](=O)[O-])c(/C=C/c2ccc(Cl)c(Cl)c2)cc1/C=C/c1ccc(Cl)c(Cl)c1
inactive: [1] 0 | [2] 0 | [3] 0 | [4] 0 | [5] 0 | [6] 0 | [7] 0 | [8] 0 | [9] 0 | [10] 0 | [11] 0 | [12] 0 | [13] 0 | [14] 0 | [15] 0

CCCCCCC(=O)OC1CC(C)(C)NC(C)(C)C1 [TMPH hydrochloride]
inactive: [1] 0 | [2] 0 | [3] 0 | [4] 0 | [5] 0 | [6] 0 | [7] 0 | [8] 0 | [9] 0 | [10] 0 | [11] 0 | [12] 0 | [13] 0 | [14] 0 | [15] 0

Nc1ccc(O)c(C(=O)O)c1 [mesalazine]
inactive: [1] 0 | [2] 0 | [3] 0 | [4] 0 | [5] 0 | [6] 0 | [7] 0 | [8] 0 | [9] 0 | [10] 0 | [11] 0 | [12] 0 | [13] 0 | [14] 0 | [15] 0

C[n+]1cccc(C(=O)O)c1 [Trigonelline hydrochloride]
inactive: [1] 0 | [2] 0 | [3] 0 | [4] 0 | [5] 0 | [6] 0 | [7] 0 | [8] 0 | [9] 0 | [10] 0 | [11] 0 | [12] 0 | [13] 0 | [14] 0 | [15] 0

NC(=O)C(c1ccccc1)(c1ccc(F)cc1)c1ccc(F)cc1 [senicapoc]
inactive: [1] 0 | [2] 0 | [3] 0 | [4] 0 | [5] 0 | [6] 0 | [7] 0 | [8] 0 | [9] 0 | [10] 0 | [11] 0 | [12] 0 | [13] 0 | [14] 0 | [15] 0
